Measured values from PubChem BioAssay AID624202 (National Center for Advancing Translational Sciences (NCATS), 2012).
The whole screen tested about 380,000 compounds, of which about 4,000 (1.1%) were called active. Not shown: some 3% with an inconclusive outcome. Calls follow the shape of the dose curve; as a rule, active = well fitted activation curve with a large enough effect; inconclusive = small, poorly fitted or top-dose-only effect; inactive = no such curve, though single readings can be large or run the other way. Shown is part of a subset that was picked to be rich in actives.

Assay: qHTS Assay to Identify Small Molecule Activators of BRCA1 Expression; also: nearly all actives have a fitted effect of over 80% in size
Details: MCF7-BRCA1-FFLuc reporter, luminescence, 48 h; series mostly up to 46.1 µM
Excerpt: Functionally, BRCA1 has been implicated in a wide array of cellular activities, including DNA damage repair, cell-cycle checkpoint control, growth inhibition, apoptosis, transcriptional regulation, chromatin remodeling, protein ubiquitylation, and mammary stem cell self-renewal and differentiation. Reduction in BRCA1 levels is associated with an increase in tumor growth and resistance to anti-estrogenic agents, such as tamoxifen, while an increase in BRCA1 expression leads to cell growth arrest and apoptosis. […] The frequent loss of BRCA1 expression in invasive breast cancers in the absence of somatic mutation has been attributed to numerous mechanisms, including hypermethylation of the BRCA1 promoter, exaggerated ubiquitylation of BRCA1 protein, and improper intracellular localization. […] Basal-like breast cancers (BLBCs) are associated with an aggressive clinical course, resistance to chemotherapy, and typically lack expression of estrogen receptor (ER), progesterone receptor (PR), and epidermal growth factor receptor 2 (HER2). BLBCs account for 10-17% of all breast cancers, have few therapeutic options, and are considered the biggest unmet need in the treatment of breast cancer. Conversely, tumors which maintain expression of functional BRCA1 are almost uniformly luminal type cancers, and are accordingly associated with more indolent clinical courses, responsiveness to endocrine therapies, and improved survival.
As such, it is possible that an increase in BRCA1 expression would enable cellular differentiation and restore tumor suppressor function, resulting in delayed tumor growth and less aggressive, more treatable breast cancers. The long term goal of this proposal is to develop a novel prevention or therapeutic agent for breast cancer patients. To accomplish this goal, the overall objective of this proposal is to access the resources provided by the NIH Molecular Libraries Roadmap Initiative and the Molecular Libraries Probe Production Centers Network (MLPCN) to discover and develop new chemical activator probes that will increase BRCA1 expression and function.
NIH Molecular Libraries Probe Production Network [MLPCN]
NIH Chemical Genomics Center [NCGC]
PI Name: Lisa Harlan-Williams, University of Kansas Medical Center
5microl of MCF7-BRCA1-FFLuc cell suspension (400 cells/microl in phenol-red free MEM) are dispensed into Greiner white solid bottom 1536-well assay plates, yielding a final well density of 2000 cells/well. Plates are incubated for 2 hours at 37 degrees C in 5% humidified CO2 to allow cell attachment. Compounds are then transferred via Kalypsys pin tool equipped with 1536-pin array (10nl slotted pins, V&P Scientific, San Diego, CA). The plates are then incubated at 37 degrees C in 5% humidified CO2 for 48 hours. The NCGC in-house luciferase substrate reagent, Buglite, is then added (2.5microl) and plates incubated for 15 minutes, before being transferred to a ViewLux high-throughput CCD imager (PerkinElmer) wherein single end-point measurements of luminescence are acquired using a clear filter. The positive control compound, genistein, will be pinned into dedicated control columns on each plate, including a 16-point 1:3 titration in duplicate, as well as a 10microM maximum activation control, allowing for the normalization of screening activity. DMSO will be pinned into a separate column as a negative control.
All screening operations will be performed on a fully integrated robotic system (Kalypsys, San Diego, CA) containing one RX-130 and two RX-90 anthropomorphic robotic arms (Staubli, Duncan, SC). Library plates will be screened starting from the lowest and proceeding to the highest concentration. Vehicle-only plates, with DMSO being pin-transferred to columns 5-48, will be inserted uniformly at the beginning and the end of each library in order to monitor and record any shifts in the background, which can be affected by reagent dispensers or loss in enzyme activity over time. […]
Potency is read from the fitted curve at half-maximal effect.

Potency, active:
COc1cccc(Nc2ncccc2C(=O)O)c1 11.2 µM
O=C(Nc1ccc(Cl)cn1)c1cnn2cccnc12 6.31 µM
CCOc1ccc(C(O)Cc2nc3ccccc3n2C)cc1 (stereo unspecified) 12.6 µM
CC(C)(C)OC(=O)NCCCCCC(=O)N/N=C/c1coc2ccccc2c1=O 11.2 µM
CC(C)(C)C(=O)Nc1ccc(-c2cn3cccnc3n2)cc1 2.82 µM
C/C(=N/NC(=O)c1ccc(NC(=O)c2ccc(F)cc2)cc1)c1ccccc1 12.6 µM
CCCOC1CCCN(C(=O)c2cc(COc3cncc(Cl)c3)on2)C1 (stereo unspecified) 5.62 µM
O=C(NCCc1ccccc1)Oc1ccc(Cl)cc1 12.6 µM
O=C(CSc1ccccc1)Nc1ccc(NC(=O)c2ccco2)cc1 11.2 µM
CCCCC(=O)Nc1ccc2c(c1)OCCO2 7.08 µM
Cc1ccc(O)c(NC(=O)c2cc(-c3ccco3)on2)c1 5.62 µM
Cc1ccc(-c2ccc(C3=CC(=O)CC(C)(C)C3=O)cc2)cc1 2.24 µM
Cc1ccc(-c2nc(C#N)c(NCCCn3ccnc3)o2)cc1 4.47 µM

Potency, inactive:
COc1cc(OC)c(C(=O)NNC(=O)c2ccccc2-n2cccc2)cc1OC
CN(C)c1ccc(/C=N\Nc2ccc([N+](=O)[O-])cc2[N+](=O)[O-])cc1Cl
COc1ccc(NC(=O)CSc2nnc(-c3nnn(-c4ccc(F)cc4)c3C)o2)cc1
COc1ccc(Cl)cc1NC(=O)Cn1c(=O)c2ccccc2n2nncc12
O=C(NCc1ccc(Cl)cc1)C1CCN(S(=O)(=O)c2cccs2)CC1
O=C(CC(c1cccs1)N1Cc2ccccc2C1=O)Nc1ccc(F)cc1F (stereo unspecified)
S=C(Nc1ccc(Br)cc1)NC1CCN(Cc2ccccc2)CC1
O=C(COc1ccc(Cl)cc1)NCCSc1ccccc1
COc1ccc(NC(=O)c2cnc(Nc3ccc(C)c(Cl)c3)c3ccccc23)cc1OC
CC(C)NC(=O)CSc1ccccc1C(=O)NCc1ccc2c(c1)OCO2
CC(=O)Cn1ncc(N2CCOCC2)c(Br)c1=O
CCc1ccccc1OCC(=O)Nc1ccc2c(c1)OCCO2
CC(=O)c1ccc[n+](C(C)CCC(C)[n+]2cccc(C(C)=O)c2)c1 (stereo unspecified)
Cc1ccc(S(=O)(=O)c2c(Nc3cccc(Cl)c3)sc(C(=O)c3ccc4c(c3)OCO4)c2N)cc1
Cc1ccc(S(=O)(=O)NCC(=O)Nc2ccc3c(c2)OCCO3)cc1
COc1ccc(NC(=O)CCNS(=O)(=O)c2ccc3c(c2)CCCC(=O)N3)cc1Cl
CC1(C)C=Cc2c(ccc(C(=O)/C=C/c3ccccc3)c2O)O1
COc1ccc(C2CC(c3ccccc3)=NN2C(=O)c2ccc(Cl)c([N+](=O)[O-])c2)cc1 (stereo unspecified)
O=C1c2ccccc2C(=O)N1c1ccc(S(=O)(=O)N2CCOCC2)c2ccccc12
COc1ccc(CCNc2ncnc3onc(-c4ccc(Cl)cc4)c23)c(OC)c1
CCCCCN1CC(O)=C(c2nc(-c3ccc(Cl)cc3)cs2)C1=N
COc1ccc(-c2cc(C(F)(F)F)nc(SCC(=O)N(C)Cc3ccccc3)n2)cc1OC
Cc1ccc(-c2nnc3ccc(SCC(N)=O)nn23)cc1
C[C@H](NC(=O)c1ccccc1)C(=O)OCC(=O)c1c[nH]c2ccccc12
COc1ccccc1CNC(=O)CCn1c(=O)c2ccccc2n(CC(=O)Nc2cccc(Cl)c2)c1=O
CCOC(=O)c1cccc(NC(=O)c2cc(S(=O)(=O)N3CCCC(C)C3)cn2C)c1 (stereo unspecified)
CCOC(=O)C1CCCN(CC(=O)Nc2cc(C)c3c(=O)oc4ccccc4c3n2)C1 (stereo unspecified)
CCOC(=O)c1sc(N)c(C#N)c1COC(=O)C1=COCCO1
Oc1ccc(Cl)cc1C1C=C(c2ccc3c(c2)OCO3)NC(c2ccc(F)c(Br)c2)N1 (stereo unspecified)
CCCC(=O)N1CCN(c2nc3c(OC)ccc(C)c3s2)CC1
Cc1cc2c(cc1C)C(c1cccc(OC(C)C)c1)CC(=O)N2 (stereo unspecified)
Cc1c(C(=O)NCCCc2ccccc2)cccc1[N+](=O)[O-]
Cc1ccc(CN(C(=O)c2ccccc2[N+](=O)[O-])c2ccccn2)cc1
S=c1[nH]nc(Nc2ccccc2)s1
CCCCCn1c(CCCNC(=O)c2ccccc2OC)nc2ccccc21
O=C(COC(=O)c1ccccc1OCCOc1ccccc1)Nc1cccc(Br)c1
CC(C)c1ccc(OCC(O)CN2CCN(c3ccccn3)CC2)cc1 (stereo unspecified)
CCc1ccccc1NC(=O)Cn1c(=O)n(-c2cccc(C)c2)c(=O)c2c1c1cc(OC)ccc1n2C
O=C(CS(=O)(=O)c1cccc2nsnc12)N1CCN(c2cccc(Cl)c2)CC1
CCc1nc2c(cnn2-c2ccc(C)cc2)c(=O)n1-c1ccc(C)cc1
Cc1nc2ccc(S(=O)(=O)NC(C(=O)NCc3ccccc3Cl)C(C)C)cc2s1 (stereo unspecified)
CCC(=O)N1CCc2cc(Br)cc(S(=O)(=O)NCc3ccc(Cl)cc3)c21
O=C(Nc1ccc2c(c1)OCCO2)C1CCCC1
